Most compounds without a hit are left out; they make up all but 22% or so of the library.
F-actin modifier – cytoskeleton assembly modification | HUVEC TNFa F-actin phalloidin imaging, high content | inhibition, % at 2 µM | 91,000 compounds, 0.18% hits | AID 836;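 active = inhibition above the batch mean plus 3 SD and confirmed as a hit by visual image inspection, cut at about 30% in these data, passing the limit was not always enough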
CYP2C9 activ – increases human cytochrome P450 2C9 activity | activation factor at 5 µM | P11712 | 96,000 compounds, 1.4% hits | recombinant CYP2C9, luciferin-H conversion, luminescence; hits give high values; factor 1 = untreated enzyme, 0 = blocked;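 active = activation factor of 2 or more for CYP2C9 at a 5 µM dose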;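 also: 0 = sulfaphenazole-blocked wells and 1 = vehicle-only wells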
CYP2C9 inh – human CYP2C9 inhibition; P11712; CYP2C9 Supersomes, luciferin-H conversion, luminescence; inhibition, % at 5 µM; 96,000 compounds, 20% hits; AID 777;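 active = blocking of liver enzyme CYP2C9 beyond about 50% at 5 µM, limit read from the data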
CYP2C19 act – activators of human cytochrome P450 2C19 | P33261 | AID 1025 | recombinant CYP2C19, luciferin-H EGE luminescence; hits give high values; 0 = fully inhibited enzyme, 1 = untreated enzyme | 96,000 tested, under 10 active | activation factor at 5 µM;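 active = activation factor of at least 2 at 5 µM in the primary screen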;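 also: 0 = wells with 2.5 mM tranylcypromine and 1 = vehicle-only wells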
Target sequence (P33261 whole entry, looked up): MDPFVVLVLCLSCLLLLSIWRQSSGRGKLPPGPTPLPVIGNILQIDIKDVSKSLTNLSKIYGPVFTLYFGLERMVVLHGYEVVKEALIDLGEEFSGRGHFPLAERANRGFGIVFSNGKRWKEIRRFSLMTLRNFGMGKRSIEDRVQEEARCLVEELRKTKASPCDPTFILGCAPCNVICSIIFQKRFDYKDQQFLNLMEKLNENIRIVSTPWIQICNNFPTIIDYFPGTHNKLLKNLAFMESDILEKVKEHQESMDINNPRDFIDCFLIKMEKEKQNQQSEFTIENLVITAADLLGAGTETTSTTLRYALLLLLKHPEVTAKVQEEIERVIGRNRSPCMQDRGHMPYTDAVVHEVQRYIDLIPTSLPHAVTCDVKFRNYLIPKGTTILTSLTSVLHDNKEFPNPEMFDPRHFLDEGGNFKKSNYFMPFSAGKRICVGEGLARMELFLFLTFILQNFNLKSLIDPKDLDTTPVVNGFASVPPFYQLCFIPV
E-sel TNF inh – TNF alpha driven E-selectin expression inhibition; AID 1246; inhibition, % at 2 µM; 120,000 compounds, 0.71% hits; HUVEC TNFa-induced E-selectin immunofluorescence, high content;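 active = inhibition above the batch mean plus 3 SD, and confirmed as a hit on visual image review, cut at about 43% in these data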;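 also: 0% = TNF-stimulated DMSO wells and 100% = unstimulated control wells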
CYP2C19 inh – inhibitors of human CYP2C19 | CYP2C19 Supersomes, luciferin-H EGE luminescence, 30 min | 96,000 compounds, 21% hits | P33261 | AID 778 | inhibition, % at 5 µM;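 active = CYP2C19 inhibition above a set limit at 5 µM in the primary screen, cut at about 50% in these data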;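 also: plate controls were negative control wells for no effect and 2.5 mM tranylcypromine positive control for full effect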
Active calls of the source: *; · = not tested or not shown.

SMILES	F-actin modifier	CYP2C9 activ	CYP2C9 inh	CYP2C19 act	E-sel TNF inh	CYP2C19 inh
CC(C)Sc1nnc([C@@H](N)Cc2c[nH]c3ccccc23)o1	-6.5	0.8	17.5	0.2	2.5	77.3*
CCCN(CC#CCOc1ccc(OC)cc1)CCC	5.2	0.8	15.1	0.8	14.2	18.9
CCOC(=O)c1c(C)n(Cc2ccccc2)c2ccc(OCC(O)CN3C(=O)CNC3=O)cc12 (stereo unspecified)	5.5	0.1	87.4*	0.3	-15.1	68.5*
Cc1ccc(N2C(=O)NC(=O)C3(Cc4ccccc4N4CCN(c5ccccc5)CC43)C2=O)cc1 (stereo unspecified)	0.6	0.5	48.1	0.7	-28.7	30.9
CN1C(=O)N(C)C(=O)C2(Cc3ccccc3N3CCOCC32)C1=O (stereo unspecified)	4.4	1	-2.3	0	12.5	98.1*
Fc1ccc(C2NCCc3[nH]cnc32)cc1 (stereo unspecified)	·	·	·	·	6.0	·
O/N=C1/C(=C\c2ccccc2)N2CCC1CC2	-2.8	0.7	34.7	0.2	13.7	83.3*
CCOc1c(P(=S)(N(C)C)N(C)C)c(C)nn1-c1ccccc1	15.4	0.2	78.5*	0.1	-23.4	88.8*
CN1C2CCC1/C(=C/c1ccccn1)C(=O)/C2=C\c1ccccn1	·	·	·	·	96.4*	·
CC12CN3CC(C)(CN(C1)P3(=O)Oc1ccccc1)C2=O (stereo unspecified)	-1.6	1.1	-13.9	0.9	·	12.9
COc1ccccc1N1CCN(Cc2ccc(Cl)cc2Cl)CC1	-11.3	0.8	23.4	0.4	14.8	56.1*
O=C(Nc1ccc(Cl)cc1C(=O)c1ccccc1)c1ccc(Br)o1	-1.5	1.1	-8.5	1.1	-17.9	-14.7
COC(=O)C[C@]1(C(=O)OC)CN(C#N)N(c2ccc(Cl)cc2)C12c1ccccc1-c1ccccc12	22.7	·	·	·	88.5*	·
CCOC(=O)c1c(C)n(Cc2ccc3c(c2)OCO3)c2ccc(O)cc12	-10.9	0.6	42.0	0.7	-5.2	25.2
COc1ccc2c(c1OC)C(=O)OC2c1c(O)n(C2CCCCC2)c(=O)[nH]c1=O (stereo unspecified)	5.0	0.3	68.8*	0.9	-29.6	5.8
COc1cccc(CN2CCCCC2c2cccnc2)c1 (stereo unspecified)	3.9	0.8	17.5	0.6	·	38.2
CCOc1ccccc1N1C(=O)NC(=O)/C(=C/c2ccc3c4c(cccc24)CC3)C1=O	-18.3	4.1*	-306.3	0.9	-60.8	6.6
COC(=O)C1=C(N)Oc2c(c(=O)oc3ccccc23)[C@]12C(=O)N(C)c1ccccc12	·	0.3	68.5*	0.3	-20.9	67.8*
COc1ccc(CN2CCN(c3ccccc3F)CC2)cc1O	-15.4	0.9	8.3	0.3	-12.6	74.5*
COc1ccc(CN2CCCCC2c2cccnc2)cc1C (stereo unspecified)	4.9	0.9	14.7	0.2	·	80.0*
COCCNC(=O)c1c(NC(=O)c2ccco2)n(Cc2ccccc2)c2nc3ccccc3nc12	·	0.2	76.5*	0.6	·	38.1
Fc1ccccc1N1CCN(Cc2c(F)cccc2F)CC1	-3.6	0.4	63.4*	0	-5.9	99.7*
Cc1c(C=O)c2ccccc2n1Cc1cccc(F)c1	·	·	·	·	-4.3	·
COC(=O)[C@@H]1[C@@H](C(=O)OC)C2(c3ccccc3-c3ccccc32)N(c2ccc(Cl)cc2)N1C#N	-12.9	·	·	·	11.8	·
CC(=O)OC1N=C(c2ccccc2)c2cc(C)ccc2NC1=O (stereo unspecified)	-3.0	0.9	8.6	1	-8.7	1.6
SMILES	F-actin modifier	CYP2C9 activ	CYP2C9 inh	CYP2C19 act	E-sel TNF inh	CYP2C19 inh
COC(=O)C1=C(N)OC(C)=C(C(C)=O)C12C(=O)N(C)c1ccccc12 (stereo unspecified)	·	0.8	16.8	1	·	-3.9
COc1ccc(-n2c(O)c(C=Nc3c(C)n(C)n(-c4ccccc4)c3=O)c(=O)[nH]c2=O)cc1	11.2	0.9	7.4	1	31.4	-1.7
C=CCn1c(O)c(C(C)=NCCCN2CCOCC2)c(=O)[nH]c1=O	16.2	1.1	-7.8	1.1	2.9	-14.0
CC1=CC(C)C(COC(N)=O)(COC(N)=O)C(C)C1 (stereo unspecified)	-22.7	0.9	7.3	0.6	-21.1	43.6
CC(=NCCN1CCOCC1)c1c(O)n(C2CCCCC2)c(=O)[nH]c1=O	-4.8	0.8	20.6	0.9	20.8	10.2
COc1ccc(/C=C2\C(=N\O)C3CCN2CC3)cc1	7.8	·	·	·	-36.3	·

Compound activity as filed in PubChem.
